# Test results published in PubChem BioAssay AID588397 (National Center for Advancing Translational Sciences (NCATS), 2011).
# Values joined by “and” are separate entries in the source; they are usually repeats but may differ in a detail not shown here. Identical values can stand only once. The whole screen tested about 1,300 compounds, of which about 1,000 (77%) were called active. About 7% were inconclusive and are not listed. The call rests on the fitted dose curve; in most records, active means well fitted inhibition curve with a large enough effect; inconclusive means small, poorly fitted or top-dose-only effect; inactive means no such curve, though single readings can be large or run the other way. The set was probably picked from earlier hits. Some of the results follow.
# Experiment: qHTS of small molecules that selectively kill Giardia lamblia: Hit Validation.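 Further: viability measured as ATP content by luminescence so killing lowers signal; nearly all actives have a fitted effect of over 65% in size.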
# Details: Giardia lamblia trophozoite viability, dose-response; series mostly up to 38.3 µM
# Outline: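 Trophozoite viability was measured as ATP-dependent luminescence, read 15-30 min after reagent addition. Before that, parasites at 100 cells/well were exposed to compounds for 48 h, anaerobically, at 37 deg C.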
# Potency means the concentration at half of the fitted maximal effect.
row,SMILES,Potency
1,NC(=O)c1ccsc1NC(=O)c1ccc([N+](=O)[O-])o1,1.3 µM (active)
2,COc1ccc(C(=O)COC(=O)c2ccccc2NS(=O)(=O)c2ccc(O)c([N+](=O)[O-])c2)cc1,1.45 µM (active)
3,O=[N+]([O-])c1ccc(N2CCN(Cc3ccc([N+](=O)[O-])o3)CC2)cc1,0.516 µM (active)
4,COc1ccc(-n2nc([N+](=O)[O-])c(=NC3CCN(Cc4ccccc4)CC3)n2O)cc1,0.729 µM (active)
5,COC(=O)c1c(NC(=O)c2ccc([N+](=O)[O-])o2)sc2c1CCN(C(C)C)C2,0.818 µM (active)
6,O=C(Nc1ccc2oc(-c3cccnc3)nc2c1)c1ccc([N+](=O)[O-])o1,0.918 µM (active)
7,O=C(Nc1nccs1)c1cc([N+](=O)[O-])ccc1Cl,2.59 µM (active)
8,CC1(C(=O)N/N=C/c2ccc([N+](=O)[O-])o2)CC1(Br)Br (stereo not given),0.65 µM (active)
9,O=C(NC1CCS(=O)(=O)C1)c1ccc(N2CCCCC2)c([N+](=O)[O-])c1 (stereo not given),2.31 µM (active)
10,Cc1ccc(NC(C)C(=O)N/N=C/c2ccc([N+](=O)[O-])s2)cc1 (stereo not given),2.9 µM (active)
11,O=[N+]([O-])c1nn(-c2ccccc2)n(O)c1=NCCc1ccccc1,3.26 µM (active)
12,COc1ccc(OC)c(NC(=O)N2CCc3ccccc3C2)c1,inactive
13,COc1ccc2nc(NC(=O)c3ccc([N+](=O)[O-])o3)sc2c1,0.918 µM (active)
14,O=C(c1ccc([N+](=O)[O-])o1)N1CCCCCC1,3.65 µM (active)
15,CC(=O)O[C@@H]1[C@@H](OC(C)=O)[C@H](n2ccc3cc([N+](=O)[O-])ccc32)OC[C@@H]1OC(C)=O,0.259 µM (active)
16,O=C(CSc1ccsc1[N+](=O)[O-])NCc1ccccc1,1.16 µM (active)
17,COc1cc(SC)ccc1C(=O)Nc1nc2ccccc2[nH]1,0.146 µM (active)
18,COc1ccc(NS(=O)(=O)c2cc(NC(=O)c3ccc(=O)[nH]c3)ccc2C)cc1,inactive
19,O=C(CCCn1cnc([N+](=O)[O-])n1)Nc1ccc(F)c(Cl)c1,3.65 µM (active)
20,Cc1ccc(OCc2ccc([N+](=O)[O-])cc2)c([N+](=O)[O-])n1,3.26 µM (active)
21,COc1ccc(C(=O)c2c3ccc([N+](=O)[O-])cc3[n+]([O-])n2CCCN)cc1,7.29 µM (active)
22,O=C(c1cccc(F)c1)N1CCN(c2ccc([N+](=O)[O-])c3cccnc23)CC1,3.26 µM (active)
23,O=[N+]([O-])c1ccc2nc(CO)[nH]c2c1,2.31 µM (active)
24,O=[N+]([O-])c1ccc(/C=[N+](\[O-])CCO)o1,1.16 µM (active)
25,O=C(Nc1ncc([N+](=O)[O-])s1)c1ccccc1Br,0.206 µM (active)

row,SMILES,Potency
1,Cc1ccc(OCC(=O)N(Cc2cccc(Cl)c2)C2CCS(=O)(=O)C2)cc1C (stereo not given),inactive
2,COCc1nnc(NC(=O)c2ccc(Cl)cc2[N+](=O)[O-])s1,2.59 µM (active)
3,O=C(Nc1nnc(SCC(=O)N2CCOCC2)s1)c1ccccc1Cl,5.79 µM (active)
4,O=[N+]([O-])c1ccc(CN2CCN(c3ccccc3)CC2)o1,0.818 µM (active)
5,Cn1c(CNC(=O)c2ccccc2F)cc2ccccc21,inactive
6,Cc1cc(C)nc(N/N=C/c2ccc(Cl)cc2)n1,inactive
7,Cc1cccnc1NC(=O)c1ccc([N+](=O)[O-])o1,0.918 µM (active)
8,CC1CC(C)CN(C(=O)/C=C/c2ccc([N+](=O)[O-])s2)C1 (stereo not given),4.6 µM (active)
9,Cc1ccc(-c2cc(C(=O)N/N=C/c3ccc([N+](=O)[O-])o3)c3ccccc3n2)o1,1.03 µM (active)
10,O=c1[nH]cnc2ccc([N+](=O)[O-])cc12,1.63 µM (active)
11,O=C(NCc1ccccn1)C1CCCN(S(=O)(=O)c2cc(Cl)ccc2Cl)C1 (stereo not given),1.03 µM (active)
12,N=NC(=O)c1ccccc1Nc1c(O)[nH]c2ccccc12,1.03 µM (active)
13,Cc1csc(NC(=O)c2cn3ccccc3n2)n1,1.63 µM (active)
14,COc1ccccc1NC(=O)C(=O)N/N=C/c1ccc([N+](=O)[O-])s1,2.05 µM (active)
15,CSCCC(NS(=O)(=O)c1ccc2c(c1)OCCO2)C(=O)N(C)Cc1ccccc1F (stereo not given),inactive
16,O=C(COc1cccnc1[N+](=O)[O-])NCc1ccco1,6.5 µM (active)
17,O=c1c2ccccc2nc(/C=C/c2ccc([N+](=O)[O-])o2)n1CCCO,0.579 µM (active)
18,O=[N+]([O-])/C(Cl)=C(/NCCO)C(Cl)=C(Cl)Cl,0.259 µM (active)
19,N#CC1C=Cc2c(ccc3ccccc23)N1C(=O)c1ccccc1 (stereo not given),1.63 µM (active)
20,CC(C)Oc1ccccc1C1Nc2ccccc2C(=O)N1c1ccc2c(c1)OCCO2 (stereo not given),5.16 µM (active)
21,O=[n+]1c2c(n([O-])c3cc(Cl)ccc31)CCCC2,4.6 µM (active)
22,Nc1nc(Cl)nc2c1ncn2C1CC(O)C(CO)O1 (stereo not given),0.115 µM (active)
23,O=C(Nc1ccccn1)c1ccc([N+](=O)[O-])o1,1.63 µM (active)
24,CCN(CC(=O)NCc1cccs1)C(=O)c1ccc([N+](=O)[O-])o1,0.41 µM (active)
25,CCCCC(CC)C(=O)Nc1ncc([N+](=O)[O-])s1 (stereo not given),0.23 µM (active)

row,SMILES,Potency
1,Cc1ccc(S(=O)(=O)Nc2ccc(C(OC(=O)c3ccccc3[N+](=O)[O-])(C(F)(F)F)C(F)(F)F)cc2)cc1,3.65 µM (active)
2,O=C(NNC(=O)c1ccncc1)Nc1cccc([N+](=O)[O-])c1,inactive
3,COC(=O)N/N=C/c1ccc([N+](=O)[O-])s1,4.1 µM (active)
4,O=C(O)C1CCN(c2ccc([N+](=O)[O-])cc2[N+](=O)[O-])CC1,1.16 µM (active)
5,O=C(N/N=C/c1ccc([N+](=O)[O-])s1)c1ccccc1Br,1.63 µM (active)
6,Cc1cccc(-n2ncc3c(N4CCCC4)ncnc32)c1,5.16 µM (active)
7,Cc1nc2c(ccc3nc(NC(=O)c4ccc5c(c4)OCCO5)sc32)s1,3.26 µM (active) and 3.65 µM (active)
8,COC(=O)c1ccccc1NC(=O)N1c2ccccc2Sc2ccccc21,0.918 µM (active)
9,Clc1ccc2oc(-c3ccccc3)cc(=NCCCN3CCOCC3)c2c1,0.818 µM (active)
10,Nc1ncnc2c1ncn2C1O[C@H](CO)[C@@H](O)[C@@H]1O (stereo not given in full),0.818 µM (active)
11,O=C(Cc1ccc([N+](=O)[O-])cc1)N/N=C/c1ccc([N+](=O)[O-])o1,1.16 µM (active)
12,O=C(Nc1cccc2ccccc12)C12CC3CC(C1)CC(n1cnc([N+](=O)[O-])n1)(C3)C2,3.65 µM (active)
13,O=C(N/N=C/c1ccc([N+](=O)[O-])o1)c1cn(-c2ccccc2)nc1-c1ccccc1,0.818 µM (active)
14,CCOC(=O)c1nnn(-c2ccc([N+](=O)[O-])cc2[N+](=O)[O-])c1C,8.18 µM (active)
15,O=C(/C=C/c1ccc(O)c([N+](=O)[O-])c1)c1ccc2ccccc2c1,2.05 µM (active)
16,CS(=O)(=O)N1CCN(c2ccc([N+](=O)[O-])c3cccnc23)CC1,1.03 µM (active)
17,CCc1ccccc1NC(=O)CC(NCc1ccccc1)C(=O)O (stereo not given),inactive
18,Cn1nc(-c2ccncc2)nc2c(=O)n(C)c(=O)nc1-2,1.16 µM (active)
19,Cc1cc(C)nc(N/N=C/c2ccc([N+](=O)[O-])o2)n1,1.3 µM (active)
20,O=Nc1c2ccc[nH]c-2c2ccc([N+](=O)[O-])cc12,1.03 µM (active)
21,COc1cc2nc(CN(C)Cc3ccc(C(C)(C)C)cc3)[nH]c(=O)c2cc1OC,5.16 µM (active)
22,CC[C@]1(C(=O)OC)[C@H]2C(=O)N(C)C(=O)[C@H]2[C@H]2CN(C)C(=NC)N21,inactive
23,O=C(/C=C/c1cccc([N+](=O)[O-])c1)c1ccco1,7.29 µM (active)
24,CCN1CCN(c2ccc(NC(=O)c3ccc([N+](=O)[O-])o3)cc2Cl)CC1,0.729 µM (active)
25,Cc1ccccc1NCC(=O)N/N=C\c1ccc([N+](=O)[O-])s1,3.26 µM (active)

row,SMILES,Potency
1,CC(Nc1nc(N2CCN(CCO)CC2)nc2ccccc12)c1ccccc1 (stereo not given),1.03 µM (active)
2,COc1cc(C2Nc3ccccc3C(=O)N2c2ccc3c(c2)OCCO3)ccc1OCC(C)C (stereo not given),3.26 µM (active)
3,C[C@@H]1CC=C[C@H]2[C@H]1C(=O)N(Cc1ccccc1)[C@H]2c1ccc2ccccc2c1/C=C/c1ccccc1,inactive
4,C=CCNc1ncnc2sc(SC)nc12,inactive
5,CC1CCN(c2c([N+](=O)[O-])nn(-c3ccc4c(c3)OCCO4)[n+]2[O-])CC1,1.03 µM (active)
6,Cc1ccc2nsnc2c1NC(=O)c1ccc([N+](=O)[O-])o1,3.26 µM (active)
7,COc1cc(C2C(C(=O)c3ccc(C)o3)=C(O)C(=O)N2c2cc(C)on2)ccc1OCc1ccccc1 (stereo not given),inactive
8,O=C(NCc1ccccc1CN1CCCC1)c1cccc(S(=O)(=O)N2CCCC2)c1,inactive
9,Cc1cccc(-n2nc([N+](=O)[O-])c(=NCc3cccnc3)n2O)c1,4.1 µM (active)
10,CC(C)(C)n1nc(-c2ccc(Cl)cc2)c2c(N)ncnc21,14.5 µM (active)
11,Cc1onc(-c2ccccc2)c1C(=O)Nc1ncc([N+](=O)[O-])s1,0.579 µM (active)
12,COc1ccc(Cn2ccnc2SCC(=O)NC2CCCC2)cc1,inactive
13,COC(=O)[C@]1(C)N[C@H](CN(C)S(=O)(=O)c2ccc(-c3ccccc3)cc2)[C@@H]2C(=O)N(C)C(=O)[C@@H]21,inactive
14,CCc1ccc2nc3sc(C(=O)O)cc3cc2c1,10.3 µM (active)
15,O=C(Nc1ccc2nc(-c3ccco3)[nH]c2c1)c1cccs1,5.79 µM (active)
16,O=C(CSc1ccsc1[N+](=O)[O-])NC1CCCC1,1.03 µM (active)
17,Cc1[nH]c2ccccc2c1C(=O)C(C)OC(=O)c1ccc([N+](=O)[O-])o1 (stereo not given),1.83 µM (active)
18,COc1ccc(/C=C/c2ccc3ccccc3n2)cc1OC,4.6 µM (active)
19,CN(Cc1ccccc1)C(=O)c1ccc(NC(=O)Cc2cccc(NC(=O)C3CCN(C(=O)C4CC4)CC3)c2)cc1,inactive
20,O=C(NC12CC3CC(CC(C3)C1)C2)c1ccc([N+](=O)[O-])o1,1.03 µM (active)
21,CN(CCc1ccccc1)C(=O)c1cccc(NC(=O)Cc2cccc(NC(=O)C3CCN(C(=O)C4CCCC4)CC3)c2)c1,inactive
22,CCn1cc(C(=O)NCCC(C)C)c(=O)c2cc(F)c(N3CCN(C(=O)c4ccco4)CC3)cc21,inactive
23,Cc1noc(/C=C/c2cccnc2)c1[N+](=O)[O-],8.18 µM (active)
24,O=S(=O)(Nc1cc(Sc2cccc3cccnc23)c(O)c2ccccc12)c1ccc(F)cc1,11.6 µM (active)
25,CCCCCN=Cc1c(C)[nH]n(-c2nc3ccccc3s2)c1=O,3.26 µM (active)
